Test results published in the supplement of paper PMC10849652.
Targets with a hit are over-represented here; the source holds about 8,800 in all. About 0.5% of all pairs of compound and target were hits. A number with no mark means an inactive call.

What was measured:
Test in all cases: log2 fold change, soluble protein after heating vs DMSO (PISA); higher = thermal stabilisation; K562 lysate, 10 uM; active = over 0.2 and 3.5 SD of the protein, either way, in both replicates (recomputed)
alvocidib = compound: CN1CC[C@H](c2c(O)cc(O)c3c(=O)cc(-c4ccccc4Cl)oc23)[C@H](O)C1 [alvocidib]
Method in brief: (§1)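 Pellets of K562 cells were dounce-homogenised in PBS pH 7.4 with 1 mM MgCl2, and the crude extract was held at 1 mg/mL protein for a 30 min treatment with 10 μM compound. Aliquots were heated for 3 min over 48°C-58°C and pooled before NP-40 was added to 0.5% at 4°C. The supernatant from 21,000xg for 90 min was quantified by TMTpro 16plex LC-MS/MS with channel sums equalised. Values are reported from duplicates as log-two fold change in thermal stability relative to solvent controls.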

Tubastatin A = compound: CN1CCc2c(c3ccccc3n2Cc2ccc(C(=O)NO)cc2)C1 [Tubastatin A]
Method in brief: as §1

[1] = compound: CNC(=O)C1=CC=CC=C1NC2=NC(=NC=C2Cl)NC3=C(C=C(C=C3)N4CCOCC4)OC
Method in brief: as §1

defactinib = compound: CNC(=O)c1ccc(Nc2ncc(C(F)(F)F)c(NCc3nccnc3N(C)S(C)(=O)=O)n2)cc1 [defactinib]
Method in brief: as §1

[2] = compound: CNc1nc(-c2ccc3c(N)n[nH]c3c2)cc(N2C[C@@H](C(=O)NC3CCCCC3)CC[C@H]2C)n1
Method in brief: as §1

encorafenib = compound: COC(=O)N[C@@H](C)CNc1nccc(-c2cn(C(C)C)nc2-c2cc(Cl)cc(NS(C)(=O)=O)c2F)n1 [encorafenib]
Method in brief: as §1

[3] = compound: COC(=O)[C@H](CCSC)NC(=O)C1=C(C=C(C=C1)NC[C@H](CS)N)C2=CC=CC=C2
Method in brief: as §1

alisertib = compound: COc1cc(Nc2ncc3c(n2)-c2ccc(Cl)cc2C(c2c(F)cccc2OC)=NC3)ccc1C(=O)O [alisertib]
Method in brief: as §1

[4] = compound: COc1cc2nc(-c3cc(F)ccc3O)nc(N[C@@H]3CNC[C@H]3C(C)(C)O)c2cc1OC
Method in brief: as §1

gefitinib = compound: COc1cc2ncnc(Nc3ccc(F)c(Cl)c3)c2cc1OCCCN1CCOCC1 [gefitinib]
Method in brief: as §1

Sequence of UniProt Q9H2D1 (Q9H2D1 whole entry, looked up): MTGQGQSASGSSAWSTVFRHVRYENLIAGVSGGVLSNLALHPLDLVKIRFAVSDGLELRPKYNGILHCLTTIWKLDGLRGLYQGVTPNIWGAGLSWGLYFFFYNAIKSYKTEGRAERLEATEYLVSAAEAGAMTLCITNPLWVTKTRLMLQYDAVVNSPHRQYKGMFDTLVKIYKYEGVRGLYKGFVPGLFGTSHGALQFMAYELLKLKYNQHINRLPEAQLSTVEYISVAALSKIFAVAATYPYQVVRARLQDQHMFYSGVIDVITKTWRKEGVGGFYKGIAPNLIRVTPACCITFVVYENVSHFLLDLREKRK
Sequence of UniProt Q9Y2D2 (Q9Y2D2 whole entry, looked up): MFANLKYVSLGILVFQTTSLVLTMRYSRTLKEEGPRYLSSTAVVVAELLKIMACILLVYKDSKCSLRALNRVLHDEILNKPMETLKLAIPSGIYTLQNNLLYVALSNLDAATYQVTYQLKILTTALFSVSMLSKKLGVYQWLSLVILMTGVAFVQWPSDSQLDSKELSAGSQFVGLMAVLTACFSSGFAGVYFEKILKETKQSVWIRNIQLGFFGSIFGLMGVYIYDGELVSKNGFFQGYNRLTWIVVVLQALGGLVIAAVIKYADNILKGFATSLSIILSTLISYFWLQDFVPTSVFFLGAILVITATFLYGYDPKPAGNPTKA
Sequence of UniProt Q9UNE7 (Q9UNE7 whole entry, looked up): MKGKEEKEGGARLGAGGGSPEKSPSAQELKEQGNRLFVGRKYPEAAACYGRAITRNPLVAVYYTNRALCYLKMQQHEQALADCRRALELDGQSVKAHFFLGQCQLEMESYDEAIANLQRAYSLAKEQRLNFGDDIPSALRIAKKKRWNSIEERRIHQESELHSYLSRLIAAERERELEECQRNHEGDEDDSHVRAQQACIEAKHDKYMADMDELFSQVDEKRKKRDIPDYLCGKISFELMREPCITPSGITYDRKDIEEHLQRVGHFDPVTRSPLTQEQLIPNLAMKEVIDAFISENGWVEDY
Sequence of UniProt Q6KCM7 (Q6KCM7 whole entry, looked up): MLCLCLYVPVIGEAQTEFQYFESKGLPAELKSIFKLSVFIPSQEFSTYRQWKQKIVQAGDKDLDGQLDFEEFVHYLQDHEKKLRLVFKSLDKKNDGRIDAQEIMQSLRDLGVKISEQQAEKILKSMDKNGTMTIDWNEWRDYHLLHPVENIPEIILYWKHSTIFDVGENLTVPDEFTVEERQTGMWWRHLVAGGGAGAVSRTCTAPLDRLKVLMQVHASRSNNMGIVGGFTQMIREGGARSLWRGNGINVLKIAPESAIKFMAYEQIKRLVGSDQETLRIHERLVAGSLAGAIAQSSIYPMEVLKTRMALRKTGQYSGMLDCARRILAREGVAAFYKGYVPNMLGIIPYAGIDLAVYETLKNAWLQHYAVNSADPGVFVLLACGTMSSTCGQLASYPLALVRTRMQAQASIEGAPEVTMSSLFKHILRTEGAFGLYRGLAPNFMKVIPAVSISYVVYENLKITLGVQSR
Sequence of UniProt Q9NP77 (Q9NP77 whole entry, looked up): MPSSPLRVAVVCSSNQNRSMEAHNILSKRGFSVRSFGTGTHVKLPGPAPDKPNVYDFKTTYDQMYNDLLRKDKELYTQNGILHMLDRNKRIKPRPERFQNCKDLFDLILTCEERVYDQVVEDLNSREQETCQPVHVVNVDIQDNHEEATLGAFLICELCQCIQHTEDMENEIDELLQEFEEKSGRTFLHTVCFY
Sequence of UniProt P53985 (P53985 whole entry, looked up): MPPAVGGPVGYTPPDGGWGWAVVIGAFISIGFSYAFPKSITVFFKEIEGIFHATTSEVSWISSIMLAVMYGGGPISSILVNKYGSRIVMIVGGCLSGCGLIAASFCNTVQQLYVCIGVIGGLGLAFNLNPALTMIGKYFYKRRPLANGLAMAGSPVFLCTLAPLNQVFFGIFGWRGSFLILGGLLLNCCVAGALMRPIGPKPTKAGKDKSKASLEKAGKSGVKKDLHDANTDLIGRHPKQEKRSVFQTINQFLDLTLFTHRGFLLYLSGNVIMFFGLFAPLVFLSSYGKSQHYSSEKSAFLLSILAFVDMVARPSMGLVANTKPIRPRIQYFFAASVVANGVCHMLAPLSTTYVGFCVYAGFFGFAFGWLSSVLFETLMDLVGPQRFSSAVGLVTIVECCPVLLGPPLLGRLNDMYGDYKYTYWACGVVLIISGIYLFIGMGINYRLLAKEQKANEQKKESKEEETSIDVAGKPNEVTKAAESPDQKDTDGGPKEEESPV
Sequence of UniProt Q9H668 (Q9H668 whole entry, looked up): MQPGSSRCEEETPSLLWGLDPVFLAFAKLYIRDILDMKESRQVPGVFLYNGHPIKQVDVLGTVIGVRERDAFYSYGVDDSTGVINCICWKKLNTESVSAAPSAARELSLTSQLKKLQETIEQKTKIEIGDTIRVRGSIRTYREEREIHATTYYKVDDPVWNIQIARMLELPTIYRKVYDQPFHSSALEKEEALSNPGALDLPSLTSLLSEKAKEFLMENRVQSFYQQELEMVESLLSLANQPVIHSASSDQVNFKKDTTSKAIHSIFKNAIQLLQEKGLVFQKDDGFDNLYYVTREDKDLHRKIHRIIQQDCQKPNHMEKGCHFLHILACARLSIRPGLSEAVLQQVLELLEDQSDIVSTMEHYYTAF
Sequence of UniProt Q8WVK7 (Q8WVK7 whole entry, looked up): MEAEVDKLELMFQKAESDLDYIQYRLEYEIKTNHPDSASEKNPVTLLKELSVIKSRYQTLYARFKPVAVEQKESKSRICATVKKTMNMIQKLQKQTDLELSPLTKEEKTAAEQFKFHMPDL
Sequence of UniProt Q6NXT4 (Q6NXT4 whole entry, looked up): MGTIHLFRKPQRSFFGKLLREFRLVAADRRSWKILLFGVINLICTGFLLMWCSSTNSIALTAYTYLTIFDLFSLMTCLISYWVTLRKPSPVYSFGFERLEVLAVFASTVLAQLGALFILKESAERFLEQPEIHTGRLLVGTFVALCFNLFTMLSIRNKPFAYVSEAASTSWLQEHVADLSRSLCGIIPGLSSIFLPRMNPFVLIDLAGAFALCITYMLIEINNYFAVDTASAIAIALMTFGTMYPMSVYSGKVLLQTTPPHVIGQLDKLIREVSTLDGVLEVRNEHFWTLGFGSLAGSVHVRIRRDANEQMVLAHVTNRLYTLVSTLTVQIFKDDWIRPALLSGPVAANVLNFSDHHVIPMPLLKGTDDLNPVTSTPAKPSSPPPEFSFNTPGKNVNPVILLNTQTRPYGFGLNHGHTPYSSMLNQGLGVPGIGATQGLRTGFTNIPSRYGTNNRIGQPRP
Sequence of UniProt Q92844 (Q92844 whole entry, looked up): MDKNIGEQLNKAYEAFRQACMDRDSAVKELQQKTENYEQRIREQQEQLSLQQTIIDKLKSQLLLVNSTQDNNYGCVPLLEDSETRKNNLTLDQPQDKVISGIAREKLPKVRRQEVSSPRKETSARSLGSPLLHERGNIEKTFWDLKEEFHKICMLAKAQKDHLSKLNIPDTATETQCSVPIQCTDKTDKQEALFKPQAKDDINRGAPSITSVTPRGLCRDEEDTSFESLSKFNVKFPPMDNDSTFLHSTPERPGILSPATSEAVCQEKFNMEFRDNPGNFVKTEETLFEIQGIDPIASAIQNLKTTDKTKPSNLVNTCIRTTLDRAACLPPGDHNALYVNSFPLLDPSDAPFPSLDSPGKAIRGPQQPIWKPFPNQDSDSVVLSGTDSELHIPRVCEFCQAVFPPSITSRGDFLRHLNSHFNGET
Sequence of UniProt P49675 (P49675 whole entry, looked up): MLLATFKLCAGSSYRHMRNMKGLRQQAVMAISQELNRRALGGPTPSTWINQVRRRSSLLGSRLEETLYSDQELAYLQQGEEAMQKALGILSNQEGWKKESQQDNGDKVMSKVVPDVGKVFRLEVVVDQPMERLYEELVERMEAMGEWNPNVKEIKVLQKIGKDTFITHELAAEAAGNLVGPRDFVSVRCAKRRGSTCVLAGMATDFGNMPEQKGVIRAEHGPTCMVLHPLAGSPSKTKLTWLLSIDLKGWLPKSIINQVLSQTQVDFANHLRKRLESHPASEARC
Sequence of UniProt Q01650 (Q01650 whole entry, looked up): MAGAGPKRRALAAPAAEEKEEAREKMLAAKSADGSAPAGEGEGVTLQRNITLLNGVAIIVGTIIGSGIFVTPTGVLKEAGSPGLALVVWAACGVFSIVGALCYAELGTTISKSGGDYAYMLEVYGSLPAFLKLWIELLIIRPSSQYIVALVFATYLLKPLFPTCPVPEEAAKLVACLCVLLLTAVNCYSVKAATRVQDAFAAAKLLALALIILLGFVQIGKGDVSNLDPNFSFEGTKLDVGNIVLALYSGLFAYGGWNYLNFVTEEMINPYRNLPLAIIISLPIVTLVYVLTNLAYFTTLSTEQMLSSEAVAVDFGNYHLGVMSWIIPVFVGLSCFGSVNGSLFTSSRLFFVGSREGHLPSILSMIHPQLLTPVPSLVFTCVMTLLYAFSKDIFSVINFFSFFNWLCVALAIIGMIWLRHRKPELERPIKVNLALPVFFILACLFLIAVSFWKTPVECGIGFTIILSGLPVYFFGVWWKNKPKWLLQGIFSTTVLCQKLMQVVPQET
Sequence of UniProt Q99961 (Q99961 whole entry, looked up): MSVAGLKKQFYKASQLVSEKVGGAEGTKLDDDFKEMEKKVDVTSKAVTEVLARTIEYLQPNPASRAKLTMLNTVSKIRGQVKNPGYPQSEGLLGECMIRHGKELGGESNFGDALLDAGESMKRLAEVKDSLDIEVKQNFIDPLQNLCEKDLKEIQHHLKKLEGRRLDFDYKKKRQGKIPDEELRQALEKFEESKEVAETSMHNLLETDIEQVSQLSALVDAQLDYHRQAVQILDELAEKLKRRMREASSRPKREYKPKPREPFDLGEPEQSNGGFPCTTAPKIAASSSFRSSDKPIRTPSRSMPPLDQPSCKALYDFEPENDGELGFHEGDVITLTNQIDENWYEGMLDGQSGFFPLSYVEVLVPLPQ
Sequence of UniProt O60225 (O60225 whole entry, looked up): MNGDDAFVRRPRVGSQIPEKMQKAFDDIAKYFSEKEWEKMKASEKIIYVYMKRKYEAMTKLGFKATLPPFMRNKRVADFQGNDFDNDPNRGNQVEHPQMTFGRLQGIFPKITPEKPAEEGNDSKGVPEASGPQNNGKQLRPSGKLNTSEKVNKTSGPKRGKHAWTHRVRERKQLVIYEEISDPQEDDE

| Target | log2 fold change (alvocidib) | log2 fold change (Tubastatin A) | log2 fold change [1] | log2 fold change (defactinib) | log2 fold change [2] | log2 fold change (encorafenib) | log2 fold change [3] | log2 fold change (alisertib) | log2 fold change [4] | log2 fold change (gefitinib) |
| --- | --- | --- | --- | --- | --- | --- | --- | --- | --- | --- |
| STUB1 (UniProt Q9UNE7) | -0.012 | -0.193 | 0.003 | -0.029 | 0.026 | -0.025 | 0.135 | 0.003 | 0.007 | -0.003 |
| SMG6 (UniProt Q86US8) | -0.067 | -0.062 | -0.112 | -0.027 | -0.059 | 0.148 | -0.01 | -0.044 | 0.008 | -0.069 |
| SLC25A32 (UniProt Q9H2D1) | -0.05 | 0.037 | -0.01 | 0.03 | 0.052 | 0.04 | 0.01 | 0.036 | 0.001 | -0.033 |
| SMC2 (UniProt O95347) | 0.039 | -0.087 | -0.004 | -0.003 | -0.022 | -0.005 | 0.047 | 0.005 | 0.003 | -0.003 |
| SH3BGRL2 (UniProt Q9UJC5) | 0.067 | 0.031 | 0.05 | 0.039 | 0.061 | -0.066 | 0.027 | -0.013 | -0.001 | -0.001 |
| SSBP3 (UniProt Q9BWW4) | 0.028 | 0.074 | 0 | 0.072 | 0.008 | 0.032 | 0.02 | 0.018 | -0.016 | -0.054 |
| SKA3 (UniProt Q8IX90) | -0.035 | -0.056 | 0.03 | 0.035 | 0.04 | 0.023 | -0.051 | 0.039 | -0.012 | 0.063 |
| STAU1 (UniProt O95793) | 0.062 | -0.06 | 0.051 | 0.027 | -0.04 | 0.078 | -0.009 | 0.072 | -0.007 | 0.012 |
| STK24 (UniProt B4DR80) | -0.029 | 0.02 | -0.022 | 0.11 | -0.008 | -0.012 | -0.039 | -0.037 | 0.078 | -0.052 |
| TANK (UniProt Q92844) | 0.066 | -0.043 | 0.25 | 0.044 | 0.068 | -0.006 | -0.309 (active) | -0.006 | -0.024 | -0.047 |
| SLC7A5 (UniProt Q01650) | -0.142 | 0.012 | -0.047 | -0.044 | 0.046 | -0.001 | -0.084 | -0.002 | 0.021 | 0.006 |
| SLC25A25 isoform 3 (UniProt Q6KCM7) | 0.014 | 0.015 | 0.007 | 0.029 | 0.003 | 0.035 | 0.012 | -0.011 | 0.025 | 0.037 |
| STAR (UniProt P49675) | -0.024 | 0.448 (active) | 0.073 | 0.034 | 0.005 | -0.052 | 0.063 | 0.133 |  | -0.056 |
| SLC11A2 isoform 3 (UniProt P49281) | -0.032 | -0.047 | 0.031 | -0.001 | -0.008 | 0.063 | -0.027 | 0.128 | 0.021 | 0.295 (active) |
| SPPL2A (UniProt Q8TCT8) | 0.013 | 0.107 | 0.103 | -0.054 |  | 0.124 | -0.063 |  | 0.099 |  |
| SORBS3 (UniProt O60504) | 0 | -0.095 | 0.032 | -0.062 | 0.059 | 0.02 | -0.143 |  | 0.065 |  |

| Target | log2 fold change (alvocidib) | log2 fold change (Tubastatin A) | log2 fold change [1] | log2 fold change (defactinib) | log2 fold change [2] | log2 fold change (encorafenib) | log2 fold change [3] | log2 fold change (alisertib) | log2 fold change [4] | log2 fold change (gefitinib) |
| --- | --- | --- | --- | --- | --- | --- | --- | --- | --- | --- |
| SLC20A1 (UniProt Q8WUM9) | 0.002 | 0.054 | -0.012 | -0.155 | 0.016 | -0.039 | -0.057 | -0.026 | 0.036 | 0.05 |
| SH3GL1 (UniProt Q99961) | 0.017 | -0.109 | 0.01 | 0.03 | -0.003 | -0.02 | -0.042 | -0.011 | 0.009 | 0.002 |
| SNAP23 isoform 2 (UniProt O00161) | -0.323 | -0.202 | 0.029 | -0.118 |  | -0.295 | 0.071 | -0.15 | -0.152 | 0.016 |
| SKA2 (UniProt Q8WVK7) | 0.003 | -0.119 | -0.077 | -0.014 | -0.02 | 0.032 | -0.001 | 0.036 | -0.009 | 0.006 |
| SLU7 (UniProt O95391) | -0.086 | -0.042 | -0.065 | 0.016 | -0.006 | 0.071 | 0.021 | 0.002 |  | 0.026 |
| SYK (UniProt P43405) | -0.142 | -0.015 | -0.009 | -0.105 | 0.115 | 0.01 | 0.154 |  | 0.11 | -0.004 |
| SSU72 (UniProt Q9NP77) | -0.127 | -0.05 | -0.035 | -0.026 | -0.032 | -0.04 | 0.183 | -0.016 | -0.013 | -0.004 |
| STN1 (UniProt Q9H668) | -0.078 | -0.032 | 0.173 | 0.016 |  | 0.024 | -0.149 | -0.026 | -0.562 (active) | 0.053 |
| SNUPN (UniProt O95149) | 0.012 | 0.028 | -0.173 | -0.066 |  | 0.006 | 0.155 | -0.007 | -0.009 | 0.076 |
| SLC35A3 isoform 2 (UniProt Q9Y2D2) | -0.406 | -0.079 | 0.016 | 0.069 |  | 0.067 | -0.019 | 0.069 | -0.019 | 0.198 |
| SLC30A6 isoform 2 (UniProt Q6NXT4) | 0.023 | 0.126 | 0.016 | 0.011 |  | 0.003 | -0.322 (active) | 0.003 | -0.18 | -0.005 |
| SLC25A44 (UniProt Q96H78) | -0.05 | 0.007 | -0.221 | 0.064 | 0.14 | 0.015 | -0.013 |  | 0.099 |  |
| SRGN (UniProt P10124) | -0.509 (active) | 0.027 | 0.048 | 0.175 | 0.065 | 0.014 | -0.055 |  | 0.026 |  |
| SSX5 isoform 2 (UniProt O60225) | -0.096 | -0.015 | 0.038 | -0.026 |  | -0.082 | -0.271 | -0.172 | -0.002 | 0.005 |
| SLC16A1 (UniProt P53985) | -0.133 | -0.012 | 0.042 | -0.007 | 0.024 | -0.016 | -0.059 | 0.045 | 0.018 | 0.032 |
| SYNE2 isoform 2 (UniProt Q8WXH0) | -0.415 | 0.143 | -0.117 | -0.139 | -0.003 | -0.036 | 0.004 | 0.037 | 0.034 | -0.059 |
